Sampled rows, rich in hits. Any-hit rate of the full collection: about 2.5%.
ANO1 block: mouse TMEM16A channel inhibition, primary screen; Q8BHY3; HEK293 TMEM16A/YFP iodide influx fluorescence, ionomycin; normalized B-score (activity score, 25-100; higher = stronger inhibition) at 10 µM; 1.2% of 310,000 active;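 active = ratio plate-corrected score three or more library SD toward inhibition, starting fluorescence score within five deviations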;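 also: score derived from kinetic fluorescence span divided by baseline fluorescence per well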
TMEM16A act: activates or potentiates the mouse TMEM16A chloride channel | 0.3% of 340,000 active | HEK293 TMEM16A/YFP-H148Q/I152L, iodide quench fluorescence; stronger effect = lower value | B-score at 10 µM | AID 623877;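 active = fluorescence-ratio B-score plate-corrected deviation score at least 3 library SD below zero, with starting fluorescence score within 5 deviations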;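 also: channel opened by trigger with iodide after compound preincubation; score built on the fluorescence ratio of max minus min over baseline; more negative score means more quench and so TMEM16A activation or potentiation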
Jurkat NFkB inh: inhibitors of the PMA/ionomycin-induced NF-kB reporter in Jurkat cells; 0.53% of 330,000 active; AID 435003; PMA/ionomycin-induced NF-kB luciferase reporter, luminescence; inhibition, % at 4 µM; in the data active = inhibition above about 50%
aSyn UTR inh: MLPCN primary screen, SNCA 5' untranslated region; AID 1813; alpha-synuclein 5'UTR reporter, inhibitor activity; inhibition, % (tested at 7.5 µM); 0.82% of 300,000 active; in the data active = inhibition above about 60%; inconclusive = no clear call, values can overlap the other calls;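 also: H4 neuroglioblastoma cells stably carrying SNCA 5'UTR luciferase fusion; 0% = DMSO wells and 100% = positive control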
KLF5 inhibitor: suppresses KLF5 promoter-driven expression | DLD-1 KLF5 promoter-luciferase reporter, luminescence | inhibition, % at 5 µM | 0.23% of 290,000 active | AID 1700;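 active = inhibition above a per-plate limit of that plate's mean compound inhibition plus 3 SD, cut at about 60% in these data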;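 also: 0% = DMSO wells and 100% = LY294002 at 200 µM; higher means less KLF5 promoter-driven luciferase light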
697 NFkB inh: lowers PMA/ionomycin-induced NF-kB signal in 697 B cells. 697 B-cell NF-kB luciferase reporter, 16 h. inhibition, % at 4 µM. 0.33% of 330,000 active. AID 435022; in the data active = inhibition above about 35%
Jurkat NFkB conf: lowers PMA/ionomycin-induced NF-kB signal in Jurkat cells; shares compounds with Jurkat NFkB inh; Jurkat NF-kB luciferase, 16 h; inhibition, % at 4 µM; 27% of 2,700 active; AID 435020;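 active = inhibition reaching about 45% at 4 µM in either replicate, limit read from the data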;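 also: plate controls were PMA/ionomycin stimulated DMSO wells for no effect and unstimulated DMSO wells for full effect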
697 NFkB conf: lowers PMA/ionomycin-induced NF-kB signal in 697 B cells; inhibition, % at 4 µM; shares compounds with 697 NFkB inh; 697 B-cell NF-kB luciferase, 16 h; 35% of 2,000 active; AID 449746; in the data active = inhibition mostly above about 28%, no sharp cut-off; inactive = mostly below about 22%
TMEM16A reconf: re-confirmation of mouse TMEM16A chloride channel inhibitors. HEK293 TMEM16A/YFP-H148Q, iodide quench fluorescence; ionomycin added to raise cell calcium. inhibition, % at 10 µM. shares compounds with ANO1 block. 39% of 2,300 active;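 active = mean duplicate percent inhibition, scaled so buffer wells are 0 and the reference blocker 100, over three buffer SD above buffer mean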
TMEM16A Ca cntr: alters calcium mobilization in TMEM16A HEK293 cells, counter-screen. shares compounds with ANO1 block. TMEM16A/YFP HEK293, Fluo4 calcium mobilization. calcium response (% of ionomycin), % at 10 µM. 2% of 2,300 active;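 active = duplicate-averaged calcium signal over 20% of the ionomycin maximum, relative to buffer baseline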;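 also: each well's signal is peak minus trough fluorescence divided by its pre-addition baseline; 0% = buffer wells and 100% = ionomycin wells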
YFP-HEK293 quench: parental YFP-HEK293 iodide quench counter-screen activity | shares compounds with ANO1 block | ionomycin | YFP ratio F(max-min)/F0 at 10 µM | 2,300 tested, under 10 active | AID 652233;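 active = yellow fluorescent protein signal ratio exceeding the buffer control mean by over 5 SD of those controls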;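 also: ratio is mean of duplicate wells from kinetic YFP trace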
ClC-1 inh: selectivity of TMEM16A inhibitors: inhibition of rat ClC-1 chloride channel; AID 652236; CHO ClC-1-YFP, iodide influx fluorescence quench; iodide control reads 0, buffer control 100; 2,300 tested, under 10 active; shares compounds with ANO1 block; ratio percent, % at 10 µM;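 active = duplicate-mean ratio percent above the mean of iodide-only control wells, which defines zero, plus 5 of their SD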;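 also: higher percent means stronger block of ClC-1 iodide influx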
Starred values were filed as active, the others as inactive; i = inactive; ? = inconclusive; . = no result given.

SMILES	ANO1 block	TMEM16A act	Jurkat NFkB inh	aSyn UTR inh	KLF5 inhibitor	697 NFkB inh	Jurkat NFkB conf	697 NFkB conf	TMEM16A reconf	TMEM16A Ca cntr	YFP-HEK293 quench	ClC-1 inh
COc1ccc(CCNc2ncnc3sccc23)cc1OC	100*	-7.81*	64.3*	-20.8	51.6	74.6*	66.8*	92.3*	23.5%*	i	-0.776	-29.0
CC1Cc2cc(-c3csc(NC(=O)Cc4cccs4)n3)ccc2N1S(C)(=O)=O (configuration not stated)	25*	i	57.1*	-19.6	-16.1	56.0*	76.2*	23.8	22.5%*	i	-1.42	-4.5
COc1ccc(CCNc2cc(N3CCN(C(=O)c4ccccc4F)CC3)ccc2[N+](=O)[O-])cc1OC	25*	i	57.7*	18.5	-11.6	-15.8	67.3*	.	42.5%*	i	-0.846	-18.5
COc1cc(NC(=O)COc2cc(O)c3c(c2)OC(C)(C)CC3=O)cc(OC)c1OC	100*	i	57.5*	-28.1	26.9	59.5*	75.7*	47.8*	20.5%*	i	-1.32	-29.5
COC(=O)c1cccc(S(=O)(=O)N2CCC(NC(=O)Nc3cccc(F)c3)CC2)c1	i	i	-12.4	29.9	-28.5	24.0	.	.	.	.	.	.
O=C(Nc1ccccc1)Nc1ncc([N+](=O)[O-])s1	.	i	-79.6	-48.5	-179.6	-260.3	.	-351.3	.	.	.	.
Cc1ccc(-c2cc(-c3ccccc3)no2)cc1	i	i	-203.1	-22.1	.	-426.0	-149.4	-362.1	.	.	.	.
CC1CCCCC12NC(=O)N(CC(=O)N1CCN(S(=O)(=O)/C=C/c3ccccc3)CC1)C2=O (configuration not stated)	.	i	-2.9	.	.	14.9	.	.	.	.	.	.
O=C(Nc1ccc(Cl)c(Cl)c1)c1ccc2c(c1)OCO2	i	i	-204.6	-133.4	-160.8	-369.8	-173.5	-319.6	.	.	.	.
CCOC(=O)c1ccccc1NS(=O)(=O)c1ccc(OCC)cc1	25*	i	61.6*	-14.0	26.1	-88.0	42.5	.	i	i	-1.21	-7.5
COc1ccccc1N1CCN(c2ccc3ccccc3n2)CC1	i	i	-156.7	-53.3	-51.5	-310.5	-98.7	-257.5	.	.	.	.
O=C(Nc1ccccc1)c1ccc(-c2ccc(Br)cc2)o1	i	i	-51.1	-92.7	-21.1	-18.2	.	.	.	.	.	.
CCCCCCCCNc1ncnc2ccccc12	100*	i	71.1*	-16.5	-2.7	107.0*	68.1*	100.5*	38.0%*	i	-1	-35.5
O=C(NC1CCCCCC1)c1ccc(CS(=O)(=O)Cc2ccccc2F)o1	i	i	14.7	7.0	-66.8	-2.8	.	.	.	.	.	.
O=C(Nc1ccncc1)c1ccc(Cl)c(S(=O)(=O)N2CCc3ccccc32)c1	25*	i	59.9*	-24.5	.	-17.0	78.6*	.	31.5%*	i	-1.12	-30.5
Cc1ccc(-c2csc(NC(=O)C3CCN(S(=O)(=O)c4cccs4)CC3)n2)cc1	i	i	63.0*	-8.3	1.6	62.4*	73.3*	67.2*	.	.	.	.
c1ccc2sc(NN=C3CCCCCC3)nc2c1	i	i	-155.9	5.2	-149.0	-388.3	-91.7	-319.5	.	.	.	.
Cc1cc(C(=O)CSc2nnc(-c3ccco3)o2)c(C)n1Cc1ccco1	i	i	-16.4	-38.5	0.1	-22.5	.	.	i	i	-0.992	-13.5
Cc1ccc(N/C(N)=N/c2nc(C)cc(N3CCCCC3)n2)c(C)c1	100*	-6.34*	88.6*	-0.6	10.5	-78.1	16.2	.	62.5%*	i	-0.918	-29.0
Cc1nc(SCC(=O)N(C)Cc2ccco2)c2c(C)c(C)sc2n1	i	i	7.2	-15.7	-9.5	-20.8	.	.	.	.	.	.
COC(=O)c1c(NC(=O)c2cccc([N+](=O)[O-])c2)sc(C(N)=O)c1C	i	i	15.9	3.4	-9.2	39.4*	.	50.1*	.	.	.	.
O=C(c1cc(COc2cccc3cnccc23)on1)N1CCCC(CCCO)C1 (configuration not stated)	25*	i	54.7*	-4.5	6.1	56.1*	77.2*	101.5*	40.5%*	i	-1.25	-19.0
CCN(CC)c1ccc(C(=O)Nc2cccc(F)c2)cc1	i	i	-221.2	-77.1	-128.2	-293.3	-144.0	-293.6	.	.	.	.
O=c1oc2ccccc2cc1-c1nc2c(s1)CCCC2	25*	i	-164.7	?	-189.6	-305.4	-78.9	-369.2	i	i	-1.25	-7.5
Cc1cc(C)nc(/N=C(\N)Nc2ccc(OCCC(C)C)cc2)n1	100*	i	60.7*	-6.2	-16.5	-25.7	25.1	.	29.0%*	55.5%*	-1.19	-17.0
N#CC1=C(N)OC2=C(CCc3ccccc32)C1c1ccccc1 (configuration not stated)	100*	i	75.7*	70.4*	-51.0	-36.6	7.5	.	51.5%*	i	-1.1	-10.0
OCCCNc1cc(-c2ccnc(Nc3cccc(Cl)c3)n2)ccn1	i	i	98.6*	109.7*	.	85.3*	99.9*	90.8*	.	.	.	.
CCOc1ccc(S(=O)(=O)N2c3ccccc3CC2C)cc1 (configuration not stated)	100*	i	70.9*	92.6*	54.5	10.0	50.7*	.	i	i	-1.12	-7.5
COc1ccc(/C=N/NC(=O)c2cccnc2)cc1COc1ccc([N+](=O)[O-])c(C)c1	25*	i	57.4*	97.9*	57.3	-22.9	20.6	.	22.5%*	i	-1.03	-15.5
CNS(=O)(=O)c1cccc(C(=O)OCC(=O)N2c3ccccc3CC2C)c1 (configuration not stated)	i	i	0.6	27.0	4.2	36.3*	.	-7.3	.	.	.	.
